# ChEMBL document CHEMBL3433997, “St. Jude Leishmania screening dataset” (2016)
# Biological target: Solute carrier family 2, facilitated glucose transporter member 1 (Homo sapiens) (UniProt P11166)
# Assay: ST_JUDE_LEISH: Cytotoxicity at 2uM final concentration against transgenic Leishmania Mexicana promastigotes LmGLUT1 that are glucose transport deficient and complemented with the human glucose transporter GLUT1. Activity is measured by DNA content using SYBR green in vitro
# Format: functional
# Sequence of Solute carrier family 2, facilitated glucose transporter member 1 (Homo sapiens) (P11166 whole entry): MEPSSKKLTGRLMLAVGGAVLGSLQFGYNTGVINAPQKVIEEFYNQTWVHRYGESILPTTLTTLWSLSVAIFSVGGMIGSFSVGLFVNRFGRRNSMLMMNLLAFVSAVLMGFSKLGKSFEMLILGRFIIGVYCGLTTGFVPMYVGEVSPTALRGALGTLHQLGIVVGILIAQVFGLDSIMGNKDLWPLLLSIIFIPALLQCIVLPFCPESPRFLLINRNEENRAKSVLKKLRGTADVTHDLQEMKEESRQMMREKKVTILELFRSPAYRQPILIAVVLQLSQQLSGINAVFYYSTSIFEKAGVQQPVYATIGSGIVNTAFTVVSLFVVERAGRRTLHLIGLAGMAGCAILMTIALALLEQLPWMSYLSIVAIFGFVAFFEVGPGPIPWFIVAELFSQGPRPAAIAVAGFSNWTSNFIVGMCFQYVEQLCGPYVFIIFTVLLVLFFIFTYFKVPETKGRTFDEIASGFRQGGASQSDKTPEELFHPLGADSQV
row,SMILES,inhibition [%]
1,Cc1cnc(C(=O)Nc2ccc(-c3cccc(-c4nc5ccccc5[nH]4)c3)cc2)cn1,2.19
2,N#Cc1ccc(N(CCOc2ccc(Cl)c(F)c2)Cc2ccccc2C(F)(F)F)cc1C(F)(F)F,3.18
3,FC(F)(F)COc1ccc2ccccc2c1CCNCCCCNCCc1c(OCC(F)(F)F)ccc2ccccc12,105
4,COc1ccc2nccc([C@@H](O)CN3CCC(NCc4cc5c(Cl)cc(Cl)cc5[nH]4)CC3)c2c1,6.83
5,COCCNCc1cccc(-c2cccc(CNC3CCN(Cc4ccccc4)CC3)c2)c1,2.73
6,CCN1CCC(N(Cc2ccc(-c3ccc(C(F)(F)F)cc3)o2)C(=O)Cn2c(CCc3cccc(F)c3F)nc(=O)c3ccccc32)CC1,11.3
7,CN1CCC[C@H]1COc1ccc(CN2CC[C@H](NC(=O)c3ccc(Cl)c(Cl)c3)C2)c2ccccc12,9.64
8,CCCCCNc1nc(Nc2ccccc2C)nc2ccccc12,29.1
9,N#Cc1ccc(N/C(=N\c2cccc(Cl)c2Cl)NC2Cc3ccccc3C2)c(O)c1,2.33
10,O=C(Nc1ccccc1)OCCOc1ccc(CC2SC(=O)NC2=O)cc1 (stereo not given),2.13
11,Cc1cccc2nc(-c3cccc(-c4ccc(CN5CCN(CCO)CC5)cc4)c3)[nH]c12,2.28
12,CN1CCN(c2nsc3ccc(-c4ccc(OCCN5CCCC5)cc4)cc23)CC1,13.2
13,CCCc1cc(Cc2cnc(N)nc2N)cc(OC)c1OC,0.14
14,O=C(Nc1ccc(Cl)cc1)c1cc(Cl)cc2nc(C(F)(F)F)[nH]c12,9.28
15,Oc1ccc2c(CNC3CCCCC3)c(O)ccc2c1CNC1CCCCC1,-0.71
16,Cc1cc(C(=O)OCC(N)=O)c(C)n1-c1ccc(F)cc1,-0.25
17,Cc1cc(N[C@@H](Cc2ccccc2)C(=O)NCc2cccs2)nc(NCCc2ccccn2)n1,6.58
18,Nc1ccc2[nH]cc(C3CCN(CC4CCC(NC(=O)/C=C/c5ccc(Cl)c(Cl)c5)CC4)CC3)c2n1 (stereo not given),-2.2
19,CCOc1ncccc1CN1CCC(N2CCc3cc(NC(=O)c4cc(C)on4)ccc32)C1 (stereo not given),-0.44
20,CN1CCC(N(Cc2ccc(-c3ccc(C(F)(F)F)cc3)cc2)C(=O)Cn2cc(Cc3cnn(C)c3)c(=O)nc2SCc2cccc(F)c2F)CC1,2.43

row,SMILES,inhibition [%]
1,Cc1cccn2c(=O)c3cc(C(=O)NC4CCCCC4)c(=N)n(CCCn4ccnc4)c3nc12,-2.65
2,COc1ccc(C=Cc2cc(=N)c3ccccc3[nH]2)cc1Br,1.57
3,NS(=O)(=O)c1cccc(Nc2nc(N[C@@H]3CCNC3)nc3cc[nH]c(=O)c23)c1,4.84
4,Cc1nc2ccc3ccc(CNc4ccc5c(c4)CN([C@H](CCC(=O)O)C(=O)O)C5=O)cc3c2c(=O)[nH]1,3.36
5,COc1cc2c(cc1OC)CN(CCc1ccc(NC(=O)c3cc4cc(Cl)ccc4[nH]3)cc1)CC2,8.2
6,Cc1ccc2[nH]c(C)cc(=NN=Cc3cccc(Cl)c3)c2c1,2.87
7,CCc1c(C)c2ccc3c(c2oc1=O)CN(CCc1ccc(F)cc1)CO3,6.07
8,CCN(CCCN1CCCC1)c1cc(C)nc(Nc2ccc(Cl)cc2)n1,1.46
9,Cc1cccc2nc(-c3ccc(-c4cccc(CN5CCC(C(N)=O)CC5)c4)s3)[nH]c12,-1.68
10,Cc1[nH]c(C)c(-c2ccc(OCc3ccc(OC(F)(F)F)cc3)nc2)c(=O)c1Br,8.89
11,COc1nc(Nc2cccc(C)c2)nc(OC)n1,-0.24
12,COc1ccc(CNC2CCN(C)CC2)cc1-c1cccc(S(=O)(=O)NCc2ccccc2)c1,1.72
13,CC(C)(C)NC(=O)C(c1ccc(F)cc1)N(C(=O)c1ccc(CN2CCOCC2)o1)c1ccc(C2CCCCC2)cc1 (stereo not given),2.43
14,COc1ccc2nccc([C@H](O)CN3CCC(NCc4cc(C)c5c(c4)OCCO5)CC3)c2n1,5.84
15,O=C(Cc1ccc(Nc2nccc(Nc3cccc4[nH]ncc34)n2)cc1)Nc1ccc(C(F)(F)F)cc1,5.9
16,Cc1ccc(Cc2c[nH]c(NCCSCc3ccc(CN4CCOCC4)o3)nc2=O)cn1,2.52
17,COc1nc(NCC(C)C)nc(Oc2ccc(=O)n(Cc3ccccc3)n2)n1,1.73
18,COc1ccc(NC(=O)Nc2ccc(-c3ccc(-c4nc5ccccc5[nH]4)cc3)cc2)cc1,3.84
19,CC1CCNc2ccc(Cc3cnc(N)nc3N)cc21 (stereo not given),2.12
20,Cc1ccc(N2C(N)=NC(N)=NC2(C)C)cc1Cl,11.4
